Data: PubChem BioAssay (NCI)
Compounds without any hit were thinned out: in the full panel of roughly 79,000, 15% have a hit. Rule as the data show it: active = growth inhibition above about 70%; inactive = the rest.

Columns and labels:
[1] = NCI Yeast Anticancer Drug Screen. Data for the rad50 strain (AID 155);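 also: 0% = growth of vehicle-only cultures of the same strain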; conditions: S. cerevisiae rad50 strain growth inhibition; at 50.0 µM; hits give high values
Method in brief: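 Growth of the mutant yeast was measured after compound exposure and referenced to vehicle-treated cultures.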

[2] = NCI Yeast Anticancer Drug Screen. Data for the sgs1 mgt1 strain (AID 161);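 also: 0% = growth of cultures given vehicle only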; conditions: S. cerevisiae sgs1 mgt1 strain, at 50.0 µM, hits give high values
Method in brief: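 Growth of a repair-deficient yeast mutant was monitored after compound treatment and expressed as inhibition relative to vehicle-treated cultures.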

[3] = NCI Yeast Anticancer Drug Screen. Data for the cln2 rad14 strain (AID 165);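 also: 0% = growth equal to vehicle treated cultures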; conditions: S. cerevisiae cln2 rad14 strain, at 50.0 µM, hits give high values
Method in brief: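 Growth inhibition, relative to vehicle-treated controls, is the read-out. The test organism is a yeast strain with defined genetic alterations, cln2 rad14.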

[4] = NCI Yeast Anticancer Drug Screen. Data for the bub3 strain (AID 167); conditions: S. cerevisiae bub3 mutant strain, at 50.0 µM, hits give high values
Method in brief: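 Whole-cell yeast assay. The mutant strain was incubated with compounds, and growth inhibition was determined by comparison with vehicle-treated cells.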

[5] = NCI Yeast Anticancer Drug Screen. Data for the mlh1 rad18 strain (AID 175); conditions: S. cerevisiae mlh1 rad18 strain growth inhibition; at 50.0 µM; hits give high values
Method in brief: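 Cells of a genetically altered yeast strain, deficient in DNA damage repair, were treated with compound. Their growth was then compared with that of vehicle-treated cultures to give inhibition.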

[6] = NCI Yeast Anticancer Drug Screen. Data for the mec2-1 strain (AID 157); conditions: S. cerevisiae mec2-1 strain, at 50.0 µM, hits give high values
Method in brief: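 Growth inhibition is read against vehicle-treated controls after compound exposure of the mec2-1 yeast strain, which is defective in DNA damage repair or cell cycle control.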

Measured: growth inhibition

CCCCCC/C(C)=N/O
inactive: [1] -1.8% | [2] 0.8% | [3] 4.85% | [4] 10.7% | [5] -6.2%

COc1ccc(C(=O)CC(C#N)c2ccc(OC)cc2)cc1 (configuration not stated)
inactive: [1] -6.5% | [2] 0.55% | [3] -21.2% | [4] -4.75% | [5] -1.35%

COc1cc2cc(C)c(C)cc2cc1OC
inactive: [1] -5.8% | [2] -4% | [3] -22.9% | [4] -21.9% | [5] 5.65%

CCCCCCCCCCCCCCCc1nnc(SC)s1
inactive: [1] -22.6% | [2] -14.9% | [3] 15.3% | [5] 11.2%

CN(C)CC1CCc2c(n(C)c3ccccc23)C1=O (configuration not stated)
inactive: [1] -2.55% | [2] 5.2% | [3] -51.8% | [4] -4.35% | [5] 10.6%

CC(C)C1=CC(=O)C(C)(C2=NC(C)(C)CO2)c2ccccc21 (configuration not stated)
inactive: [1] -0.1% | [2] 4.4% | [3] 22.7% | [4] -10.5% | [5] 5.3%

C(=C\C(Sc1ccccc1)c1ccccc1)/NNC1=NC(c2ccccc2)C(c2ccccc2)=NN1 (configuration not stated)
inactive: [1] -22.4% | [2] -42.8% | [3] -4.35% | [4] -19.9% | [5] -3.55%

Cc1c(Cl)c(=O)oc2cc(OCC(O)COC(C)C)ccc12 (configuration not stated)
inactive: [1] -23.7% | [2] -36.3% | [3] -23.2% | [4] -13.3% | [5] -25.4%

O=C(CC(=O)c1ccccc1)Nc1ccc(-c2nc3ccccc3c(=O)[nH]2)cc1
inactive: [1] 20.1% | [2] 19.9% | [3] 1.9% | [4] 19.6% | [5] 27.7%

O=C(C[n+]1ccccc1Br)c1ccc(I)cc1
inactive: [1] -32.9% | [2] 10.3% | [3] -6.95% | [4] 17.1% | [5] 29.9%

CCCCC(C(=O)O)C(=O)O
inactive: [1] -15.3% | [2] -21.8% | [3] 1.1% | [4] -2.05% | [5] -18.4%

C=C1COC(/C=C(\C)CC/C=C(\C)CCl)C1 (configuration not stated)
inactive: [1] -7.4% | [2] -18.6% | [3] 28.1% | [4] -17.1% | [5] -1.7%

O=S(=O)(/C=C/c1ccc(F)cc1)Cc1ccccc1
inactive: [1] -3.2% | [2] 0.65% | [3] 12.9% | [5] 11.7%

Cc1cc(C)c(F)c(C)c1N
inactive: [1] -32.5% | [2] -22% | [3] -19.4% | [4] -22.1% | [5] -4.3%

COc1ccc2c(c1)C(Cc1ccc(Oc3cc(CC4c5cc(OC)ccc5CC[N+]4(C)C)ccc3OC)cc1)[N+](C)(C)CC2 (configuration not stated)
inactive: [1] -5.9% | [2] -7.45% | [3] -9.55% | [4] -6.5% | [5] -12.2%

CC(=O)NC(C=O)OCC=O (configuration not stated)
inactive: [1] 0% | [2] -22.3% | [3] 0.55% | [4] -29.1% | [5] -46.9%

CC1CSC(C)(C)C(=O)N1 (configuration not stated)
inactive: [1] 16.2% | [2] 2.35% | [3] -26.8% | [4] 13.8% | [5] 19.9%

CC(=O)Nc1cc2[nH]c(=O)c3cc(Cl)ccc3c2cc1[N+](=O)[O-]
inactive: [1] 28.8% | [2] 1.65% | [3] 27.1% | [4] 23.6% | [5] 57.8%

CC(=Nc1cccc(C(F)(F)F)c1)c1c(O)cc(C)oc1=O
inactive: [1] 9.25% | [2] 24.9% | [3] 11.7% | [4] 28.2% | [5] 35.1%

CCCCOC(=O)c1ccccc1
inactive: [1] -7% | [2] -10.2% | [3] -2.8% | [4] -1.4% | [5] 18.1%

Clc1ccccc1C1Nc2ccccc2S1 (configuration not stated)
inactive: [1] 39.7% | [2] 48.2% | [3] -7.75% | [4] 13.3% | [5] 38.2%

COc1ccc2cc(CC(=O)c3ccccc3)ccc2c1
inactive: [1] -24.2% | [2] -11.2% | [3] -37.8% | [4] -17.1% | [5] -3.5%

CCCCCCCCCCCCCCCCCCCCCCBr
inactive: [1] 4.95% | [2] 16.8% | [3] 21.4% | [4] -2.75% | [5] 14.3%

OCCCSc1ccccc1SCCCO
inactive: [1] -1.4% | [2] 3.5% | [3] -1.7% | [4] 3.75% | [5] 5.1%

CCC(CCC(C)C1CCC2C3CC=C4CC(OC(=O)Nc5ccccc5)CCC4(C)C3CCC12C)C(C)C (configuration not stated)
inactive: [1] -23.4% | [2] -15.9% | [3] -38.5% | [4] -1.5% | [5] -26.4%

CC(NNC(=S)N1CCCC1)c1cccc[n+]1[O-] (configuration not stated)
inactive: [1] 3.4% | [2] 8.4% | [3] -4.9% | [4] 8.3% | [5] 13.9%

NC(=S)NNC(=O)c1cccs1
inactive: [1] -9.9% | [2] 22.6% | [3] 3.35% | [4] 7.05% | [5] 9.75%

CC(=O)C(C)CCOC1(C)OCCC1C (configuration not stated)
inactive: [1] -7.4% | [2] -13.1% | [3] -22.2% | [4] -36.4% | [5] 7%

COC(=O)C(C)NC(=O)C(C)NC(=O)c1cc(OC)c(OC)c(OC)c1 (configuration not stated)
inactive: [1] 28.2% | [2] 17.4% | [3] 17.1% | [5] 15.8%

COC(=O)C(N)CSc1ccc([N+](=O)[O-])cc1[N+](=O)[O-] (configuration not stated)
inactive: [1] 37.5% | [2] 40.2% | [3] 25.1% | [4] 16.1% | [5] 48.9%

Cc1cccc(C)c1NC(=O)/C(Cc1nc2ccc([N+](=O)[O-])cc2[nH]c1=O)=N\NC(N)=O
inactive: [1] 55.4% | [2] 30.9% | [3] 8.85% | [4] 66.5% | [5] 41.4%

CC(=O)Nc1ccc(S(=O)(=O)N/N=c2/sc3ccccc3n2C)cc1
inactive: [1] -11.3% | [2] 16% | [3] 20.5% | [4] 13.8% | [5] -4%

CCOC(=O)CCCl
inactive: [1] 24% | [2] -2.95% | [3] 30.2% | [4] 31.3% | [5] 12.8%

C=C1C(=O)O[C@H]2[C@H]1CC(=O)/C(C)=C\CC[C@@]1(C)O[C@@H]21
inactive: [1] 29.2% | [2] 63.4% | [3] 35.5% | [4] 64.8% | [5] 43.1%

COc1cc(OC)c2c3c(OC)cc(OC)c4c(=O)c(O)c(C[C@@H](C)O)c(c5c(C[C@@H](C)O)c(O)c(=O)c1c25)c43
inactive: [1] 66.8% | [2] 37% | [3] -4.45% | [4] 34.4% | [5] 54.9%

CCOC(=O)C1CC(C)CC1=O (configuration not stated)
inactive: [1] 5.7% | [2] -4.6% | [3] -4.4% | [4] 1.35% | [5] 0.2%

CCCCCCCCCCCCCCCC(=O)N(CCCC)CCCC
inactive: [1] 3.55% | [2] -4.05% | [3] 11.9% | [4] 3.4% | [5] 8.85%

CCN(/N=C1\CC2C=CCN(C2)C(=O)Cc2c1[nH]c1ccccc21)S(=O)(=O)c1ccc(C)cc1 (configuration not stated)
inactive: [1] 30.9% | [2] 39.2% | [3] 23.6% | [4] 20.5% | [5] 19.4%

C=C(C)CN(CC(=C)C)c1nc(N)nc(N)n1
inactive: [1] -35.2% | [2] -21.9% | [3] -43.5% | [4] -2.1% | [5] -13.1%

COc1ccccc1NC(=O)CC(=O)n1nc(C)c(N=Nc2ccccc2C(=O)O)c1C
inactive: [1] -12.6% | [2] -17.6% | [3] -14.9% | [4] -15.8% | [5] -9.5%

OCCc1ccc2ccccc2c1
inactive: [6] -5.95% | [2] 3.05% | [3] -9.3% | [4] 13.8% | [5] -1.15%

CC(NCCCNC(C)C(=O)O)C(=O)O (configuration not stated)
inactive: [6] 1.45% | [2] 26.8% | [3] 32.3% | [4] 11.1% | [5] 13.4%

O=C(C1OC1c1ccccc1)C1OC1c1ccccc1 (configuration not stated)
inactive: [6] 10.2% | [2] 9.55% | [3] -12.4% | [4] 62.1% | [5] 37%

C=C(C)COc1ccc(/C=C/C(=O)OCC)cc1
inactive: [6] -4% | [2] 4.5% | [3] 1.2% | [4] -6.25% | [5] -12.4%
